Rows were chosen to be rich in hits. Some 11% of all compounds tested hit in one or more screens of this group.
Luciferase inh = Photinus pyralis luciferase inhibition. P08659. Potency, µM (series often up to 115 µM), most hits filed as inhibitors. AID 1347043. purified P. pyralis luciferase, luminescence, biochemical. hit rate 2.5% among 76,000; further: nearly all actives have a fitted effect of over 65% in size
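Luminescence read by CCD imager after adding enzyme (10nM final) to wells holding compound, titrated in qHTS. Substrates 10uM each D-luciferin and ATP; buffer 50mM Tris acetate pH 7.5, 10mM Mg acetate, Tween-20, BSA.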
HEK293 tox = HEK 293 cell cytotoxicity; HEK 293 viability, ATP luminescence (CellTiter-Glo), 48-72 h; Potency, µM (series often up to 115 µM), usual class: inhibitors; hit rate 6.6% among 94,000; AID 1345083; further: nearly all actives have a fitted effect of over 60% in size
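Viability of HEK 293 cells, plated at 250 cells/well, was judged by cellular ATP after compound treatment for 48 or 72 hr. Luminescence was imaged 10 min after CellTiter-Glo addition at room temperature.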
3T3 cytotox = cytotoxic compounds in NIH 3T3 cells | NIH 3T3 viability, CellTiter-Glo ATP luminescence, 48-72 h | Potency, µM (top dose mostly 96.7 µM), usual class: inhibitors | hit rate 4.3% among 94,000 | AID 1345082; further: nearly all actives have a fitted effect of over 55% in size
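Cytotoxicity is measured as loss of cellular ATP: NIH 3T3 cells (400/well) are exposed to compound for 48 or 72 hr at 37 °C, then CellTiter-Glo luminescence is imaged after 10 min at room temperature.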
NPR1 antag = human Npr1 receptor antagonism | Potency, µM (top dose mostly 46.3 µM), actives largely listed as inhibitors | AID 1347048 | P16066 | hit rate 1.6% among 76,000 | HEK293 hNpr1 GloSensor cGMP, ANP-stimulated luminescence; calls by dose curve; further: nearly all actives have a fitted effect of over 60% in size
Target sequence (P16066 whole entry, looked up): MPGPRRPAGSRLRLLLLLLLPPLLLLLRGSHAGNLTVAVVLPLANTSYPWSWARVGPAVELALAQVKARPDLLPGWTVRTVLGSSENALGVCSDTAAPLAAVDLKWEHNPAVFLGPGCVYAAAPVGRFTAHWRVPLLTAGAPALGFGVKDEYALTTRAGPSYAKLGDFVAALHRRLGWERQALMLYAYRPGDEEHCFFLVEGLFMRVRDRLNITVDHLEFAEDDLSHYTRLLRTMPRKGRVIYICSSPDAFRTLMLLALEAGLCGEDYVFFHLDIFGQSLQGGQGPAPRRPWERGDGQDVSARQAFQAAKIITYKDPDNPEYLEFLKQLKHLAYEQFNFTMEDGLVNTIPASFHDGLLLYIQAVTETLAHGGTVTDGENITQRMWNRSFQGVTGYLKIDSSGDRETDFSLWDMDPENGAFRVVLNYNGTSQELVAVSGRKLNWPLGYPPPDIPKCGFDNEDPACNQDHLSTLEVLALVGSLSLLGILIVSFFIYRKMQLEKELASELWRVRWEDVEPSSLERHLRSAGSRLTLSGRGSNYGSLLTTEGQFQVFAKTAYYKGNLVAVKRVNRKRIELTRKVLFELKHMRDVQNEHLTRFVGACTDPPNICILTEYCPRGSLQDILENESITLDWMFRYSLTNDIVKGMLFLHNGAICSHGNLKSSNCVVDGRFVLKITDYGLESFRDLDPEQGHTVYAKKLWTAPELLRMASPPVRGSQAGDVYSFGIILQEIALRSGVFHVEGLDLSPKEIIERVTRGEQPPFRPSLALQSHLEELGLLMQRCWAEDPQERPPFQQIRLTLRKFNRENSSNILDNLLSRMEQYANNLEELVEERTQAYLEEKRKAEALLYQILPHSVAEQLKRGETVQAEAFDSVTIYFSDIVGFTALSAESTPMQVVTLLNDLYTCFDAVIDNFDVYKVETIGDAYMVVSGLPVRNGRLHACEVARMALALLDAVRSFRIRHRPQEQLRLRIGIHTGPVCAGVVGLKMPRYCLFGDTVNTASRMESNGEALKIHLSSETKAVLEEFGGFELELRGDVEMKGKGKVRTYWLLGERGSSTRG
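HEK293 cells stably expressing human Npr1 and cGMP GloSensor pGS-40F, loaded 2 h with 2% GloSensor reagent, given compound 30 min at room temperature. Luminescence read before and 20 min after 0.1 nM hNppA.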
Each line names hits and unclear results; the compound was inactive in the other large screens. Unless noted, the call rests on the fitted dose curve; in most records, active means well fitted curve in the direction sought with a large enough effect; inconclusive means small, poorly fitted or top-dose-only effect, or another doubt; inactive means no such curve, though single readings can be large; an effect the other way counts as inactive or inconclusive.

COc1ccc(C(=O)NC[C@@H]2C=C(C)[C@H](Cc3nnc(-c4ccncc4)o3)C[C@H]2C(C)C)cc1	HEK293 tox 50µM, 3T3 cytotox inconclusive, NPR1 antag inconclusive
Cc1nn(-c2ccccc2)c2c1C(C1CC1)N(C1CCN(CC3CCCCC3)CC1)C2=O (stereo unspecified)	none (no result: Luciferase inh, NPR1 antag)
COc1ccc2c(c1)C(COCc1ccc(C(=O)O)cc1)=CC(C)(C)CO2	3T3 cytotox inconclusive (no result: Luciferase inh, NPR1 antag)
COc1ccc2nc([C@H]3CCN(Cc4cccnc4)C3)[nH]c2c1	Luciferase inh 71µM
COc1ccc(C(=O)N2CCN(c3cc(-c4cccs4)[nH]n3)CC2)c(OC)c1	HEK293 tox inconclusive, 3T3 cytotox inconclusive, NPR1 antag inconclusive
O=C(Nc1ncc(-c2ccccc2)c2c1OCC2)c1cn[nH]c1	3T3 cytotox inconclusive
CC(=O)NCCNC(=O)[C@@H]1Cc2cn(Cc3c(C)noc3C)c3cccc(c23)[C@H](CC(C)C)N1	HEK293 tox inconclusive
FC(F)(F)C1CN(c2ccc3cc(Cl)ccc3n2)CCO1 (stereo unspecified)	Luciferase inh 25µM, HEK293 tox inconclusive, 3T3 cytotox inconclusive
COc1cccc(-c2ccccc2NC(=O)C2CCN(c3nccnc3C)CC2)c1	HEK293 tox inconclusive, 3T3 cytotox 22µM, NPR1 antag inconclusive
Cc1cc(-c2nc3ncccc3[nH]2)c(C)[nH]1	Luciferase inh 40µM, HEK293 tox inconclusive, 3T3 cytotox inconclusive
CSc1ccc(-c2cccc(CN3CCC(N[S+](=O)([O-])c4ccccc4)CC3)c2)cc1	HEK293 tox 28µM, 3T3 cytotox 16µM (no result: Luciferase inh, NPR1 antag)
O=C1COc2ccc(-c3cn[nH]c3)nc2CN1Cc1ccccc1	HEK293 tox inconclusive, 3T3 cytotox 28µM
C[C@H]1[C@@H]2[C@H]3OC(=O)[C@@H](C)[C@@H]3CC[C@@]2(C)CC[C@@H]1NC(=O)c1ccc(C#N)cc1	HEK293 tox inconclusive, 3T3 cytotox 89µM
COC(=O)c1ccc2nc(C[C@@H]3C[C@@H](C(C)C)[C@H](CNC4CCN(C)CC4)C=C3C)[nH]c2c1	HEK293 tox 22µM, 3T3 cytotox 25µM
COc1ccc(CCC(=O)N2CC(N(Cc3cccnc3)S(C)(=O)=O)C2)cc1	none (no result: Luciferase inh, NPR1 antag)
Cn1ccnc1CN1C[C@@H]2C[C@H]1C(=O)N(Cc1cccnc1)c1ccccc1O2	none
O=C1CN(Cc2ccc(-c3cc(F)cc(F)c3)cc2)CCN1c1nccc(Cl)n1	HEK293 tox 45µM, 3T3 cytotox inconclusive
CC1(c2ccccc2)N(Cc2cccnc2)C(=O)OC12CCN(C(=O)c1ccc(F)cc1)CC2 (stereo unspecified)	3T3 cytotox inconclusive
CNC(=O)N1CCC(C2CCN(C(=O)CCc3c(C)nn(C)c3C)C2)CC1 (stereo unspecified)	none (no result: Luciferase inh, NPR1 antag)
COc1ccc(-c2noc([C@@H]3C[C@H](NC(=O)c4ccc(F)cc4)CN3C)n2)cc1	HEK293 tox inconclusive, 3T3 cytotox inconclusive
CC(c1ccc(-c2ccc(N3CCN(C)CC3)nn2)cc1)N1CCCCC1 (stereo unspecified)	HEK293 tox inconclusive
CN1c2cc(C(=O)Nc3cccc(C#N)c3)ccc2C(=O)N2CCCCCC21 (stereo unspecified)	Luciferase inh 28µM, HEK293 tox inconclusive, 3T3 cytotox inconclusive
O=C(c1ccc2[nH]ccc2c1)N1CCN(C(=O)c2nnn3c2COC(c2ccccc2)C3)CC1 (stereo unspecified)	HEK293 tox 79µM
CC(C)c1ccc(CN2C[C@@H]3[C@H](C2)N(Cc2ccccc2)C(=O)C(C)(C)[S+]3(=O)[O-])cc1	HEK293 tox inconclusive, 3T3 cytotox inconclusive
Cc1cc(C)cc(N2CCN(Cc3cn(-c4ccccc4)nn3)CC2=O)c1	HEK293 tox inconclusive
CC1=C[C@@H](CNC(=O)C(C)(C)C)[C@H](C(C)C)C[C@H]1Cc1nnc(-c2ccncc2)o1	HEK293 tox 79µM
O=C1Nc2ccc(-c3ccsc3)cc2C(=O)N2C[C@@H](NS(=O)(=O)c3ccc(F)cc3)C[C@@H]12	none
Cc1cnc(C2CCC2)n1CC1CCN(C(=O)NC2CCCCC2)CC1	HEK293 tox inconclusive
COc1ccc(-c2ccnc(N[C@H]3CO[C@H]4[C@@H]3OC[C@@H]4NC(=O)c3ccc4c(c3)OCO4)n2)cc1	HEK293 tox 31.6µM, 3T3 cytotox inconclusive, NPR1 antag inconclusive
O=C(CN1C(=O)NC(c2ccc(Cl)cc2)C2=C1COC2=O)Nc1ccc(C(F)(F)F)cc1 (stereo unspecified)	HEK293 tox inconclusive, 3T3 cytotox 22µM, NPR1 antag inconclusive
O=C(NCc1cccc(Cl)c1)C1CCN(c2nccc(Nc3ccccc3Cl)n2)CC1	HEK293 tox inconclusive (no result: Luciferase inh, NPR1 antag)

Assay outcomes (PubChem)
